The text below walks through data of PubChem BioAssay (Tox21).

Inconclusive results are not listed. Entries that show only a call come without a potency. Active and inactive are the calls of the source. Unless noted, the call rests on the fitted dose curve; in most records, active means well fitted cell-killing curve with a large enough effect in the repeat runs; inconclusive means weak or mixed curves, or effect the other way; inactive means no such curve, though single readings can be large or run the other way.

Progesterone receptor (Homo sapiens), sequence (P06401 whole entry, looked up): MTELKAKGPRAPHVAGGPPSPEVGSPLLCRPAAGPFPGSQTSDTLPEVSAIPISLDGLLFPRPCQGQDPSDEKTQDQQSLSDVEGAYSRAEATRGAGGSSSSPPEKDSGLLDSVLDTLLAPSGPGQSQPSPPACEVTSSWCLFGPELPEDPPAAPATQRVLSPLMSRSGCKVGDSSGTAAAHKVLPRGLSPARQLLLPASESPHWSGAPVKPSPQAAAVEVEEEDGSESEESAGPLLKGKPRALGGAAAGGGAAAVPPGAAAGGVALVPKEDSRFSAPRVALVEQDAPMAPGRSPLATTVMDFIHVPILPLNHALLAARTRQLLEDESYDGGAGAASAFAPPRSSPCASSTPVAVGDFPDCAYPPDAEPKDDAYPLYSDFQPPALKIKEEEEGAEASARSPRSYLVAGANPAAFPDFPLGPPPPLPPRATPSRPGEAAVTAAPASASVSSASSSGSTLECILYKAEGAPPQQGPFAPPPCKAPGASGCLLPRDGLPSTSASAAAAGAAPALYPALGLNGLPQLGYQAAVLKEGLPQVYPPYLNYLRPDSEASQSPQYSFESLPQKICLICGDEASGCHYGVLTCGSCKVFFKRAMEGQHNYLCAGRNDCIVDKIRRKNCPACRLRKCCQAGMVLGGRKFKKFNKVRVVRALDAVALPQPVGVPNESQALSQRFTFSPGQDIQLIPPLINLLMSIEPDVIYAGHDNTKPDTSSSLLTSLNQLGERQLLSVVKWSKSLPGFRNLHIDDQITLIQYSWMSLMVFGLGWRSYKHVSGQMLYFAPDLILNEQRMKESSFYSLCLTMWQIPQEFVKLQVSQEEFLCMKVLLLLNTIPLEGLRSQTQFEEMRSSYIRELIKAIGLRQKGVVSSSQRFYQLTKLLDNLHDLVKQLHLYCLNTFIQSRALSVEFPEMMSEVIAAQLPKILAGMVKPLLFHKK

One experiment addresses Progesterone receptor (Homo sapiens) (UniProt P06401). Nature of the experiment: qHTS assay to identify small molecule agonists of the progesterone receptor (PR) signaling pathway (AID 1346784; calls by dose curve; further: nearly all actives have a fitted effect of over 30% in size; further: potency means the concentration at half of the fitted maximal effect). The following applies: PR-UAS-bla HEK293T, beta-lactamase FRET ratio, 16 h; series mostly up to 92.4 µM. The gist of the method: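 Using charcoal-stripped serum (2%) to limit endogenous steroids, PR-UAS-bla HEK 293T cells received compounds for 16 hr at 37C after 6 hr plating; beta-lactamase FRET fluorescence was recorded following 2 hr substrate loading at room temperature.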
As for `NCC1CCCC(CN)C1` (stereo unspecified), the Potency result is “inactive”.

Regarding `CCC(=O)OC/C=C/c1ccccc1`, the Potency entry is “inactive”.

On to `CCCCCCCCCOC(C)=O`, for which the Potency entry is “inactive”.

With `O=C(CCCCCCCCC#CI)Oc1ccccc1`, the Potency entry is “inactive”.

Take `CO[C@H]1O[C@H](CO)[C@@H](O)[C@H](O)[C@H]1O`: the Potency result was “inactive”.

For `O=S1OCCO1`, the Potency entry was “inactive”.

`O=C(O)C(Cc1cc(I)c(O)c(I)c1)c1ccccc1` (stereo unspecified): the Potency entry was “inactive”.

As for `CC(CCc1ccc2c(c1)OCO2)NN` (stereo unspecified), the Potency result was “inactive”.

Take `CC(=O)OCC(=O)[C@@]12OC(C)(C)O[C@@H]1C[C@H]1[C@@H]3C[C@H](F)C4=CC(=O)C=C[C@]4(C)[C@@]3(F)[C@@H](O)C[C@@]12C`: the Potency is 3.3 nM (active).

Take `CC1CC(O)CC(C)(C)C1` (stereo unspecified): the Potency result was “inactive”.

In the case of `CCCC(=O)O[C@]1(C(=O)COC(=O)CC)CC[C@H]2[C@@H]3CCC4=CC(=O)CC[C@]4(C)[C@H]3[C@@H](O)C[C@@]21C`, the activation was 3.7% [at 19 µM] (inactive).

On to `CCOCCn1c(C2CCN(CCc3ccc(C(C)(C)C(=O)O)cc3)CC2)nc2ccccc21`, for which the Potency result is “inactive”.

For the compound `CCCCOC(=O)CCS`, the Potency entry is “inactive”.

`CCCOC(=O)c1ccc(N)cc1`: the Potency entry was “inactive”.

Consider `CC1(C)C(=O)N(Br)C(=O)N1Cl`, for which the Potency entry was “inactive”.

Consider `Cc1cc(O)c(C(C)C)cc1Cl`, for which the Potency entry is “inactive”.

Take `CCOC(=O)/C=C/C(=O)O`: the Potency result is “inactive”.

With `O=C(O)c1cccc(O)c1`, the Potency result was “inactive”.

For another experiment the target is unchanged. Briefly: qHTS assay to identify small molecule antagonists of the progesterone receptor (PR) signaling pathway (AID 1346795; active means well fitted inhibition curve with a large enough effect in the signal ratio in the repeat runs, not every such curve was filed as active; the % refers to the signal ratio). The following applies: PR-UAS-bla HEK293T, beta-lactamase FRET ratio, 16 h; series mostly up to 92.4 µM. The essentials:
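Inhibition of R5020-induced (1 nM final) beta-lactamase reporter signal in PR-UAS-bla HEK293T cells was scored by FRET fluorescence after overnight (16 hr) compound treatment.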
(In qHTS, concentration-response curves come from the screen itself.)
For `CN1C(=O)CC(C)(c2ccccc2)C1=O` (stereo unspecified), the Potency result is “inactive”.

On to `CC(=O)Nc1ccccc1C`, for which the Potency entry was “inactive”.

For the compound `CCCCC(CC)COC(=O)COc1ccc(Cl)cc1C` (stereo unspecified), the Potency result is “inactive”.

In the case of `COc1ccc(CCC(=O)c2c(O)cc(O[C@@H]3O[C@H](CO)[C@@H](O)[C@H](O)[C@H]3O[C@@H]3O[C@@H](C)[C@H](O)[C@@H](O)[C@H]3O)cc2O)cc1O`, the Potency entry is “inactive”.

For the compound `CCCOCCOCCO`, the Potency entry was “inactive”.

Regarding `CC(=O)Nc1ccc(N)cc1`, the Potency entry is “inactive”.

In the case of `CC1=C(C=O)C(C)(C)CCC1`, the Potency entry was “inactive”.

In the case of `C=CCCCCCCCCCCCCCCCC`, the activity change, negative = inhibition was 15.4% [at 8.39 µM] (inactive).

On to `CN1Cc2cc(C(=O)N3CCC(C4CCNCC4)CC3)ccc2N[C@@H](CC(=O)O)C1=O`, for which the Potency entry is “inactive”.

With `Cc1ccccc1N1C(=O)c2cc(S(N)(=O)=O)c(Cl)cc2NC1C` (stereo unspecified), the Potency entry was “inactive”.

As to `CC(CCO)CCc1ccccc1` (stereo unspecified), the Potency entry was “inactive”.

On to `O=C(O)c1snc(Cl)c1Cl`, for which the Potency entry is “inactive”.

On to `Cc1nc2ccccc2s1`, for which the Potency entry was “inactive”.

For the compound `C=CC(=O)NCOCC(C)C`, the Potency result is “inactive”.

With `CCn1cc(C(=O)O)c(=O)c2cc(F)c(N3CCNCC3)nc21`, the Potency result was “inactive”.

In the case of `NC(=O)Nc1ccc(Cl)cc1`, the Potency entry is “inactive”.

On to `Cc1ccnc2ccccc12`, for which the Potency result is “inactive”.

`CN1CCN(c2c(F)cc3c(=O)c(C(=O)O)cn4c3c2OCN4C)CC1`: the activity change, negative = inhibition is 0.0233% [at 18.9 µM] (inactive).

On to `NCC1CCCC(CN)C1` (stereo unspecified), for which the Potency result was “inactive”.

With `CCC(=O)OC/C=C/c1ccccc1`, the Potency result is “inactive”.

Consider `CCCCCCCCCOC(C)=O`, for which the Potency entry was “inactive”.

Turning to `O=C(CCCCCCCCC#CI)Oc1ccccc1`, the Potency entry is “inactive”.

Take `CO[C@H]1O[C@H](CO)[C@@H](O)[C@H](O)[C@H]1O`: the Potency result was “inactive”.

For `O=S1OCCO1`, the Potency entry is “inactive”.

Turning to `CC(CCc1ccc2c(c1)OCO2)NN` (stereo unspecified), the Potency result was “inactive”.

Turning to `CC(=O)OCC(=O)[C@@]12OC(C)(C)O[C@@H]1C[C@H]1[C@@H]3C[C@H](F)C4=CC(=O)C=C[C@]4(C)[C@@]3(F)[C@@H](O)C[C@@]12C`, the Potency entry is “inactive”.

`CC1CC(O)CC(C)(C)C1` (stereo unspecified): the Potency result is “inactive”.

For the compound `CCCCCCOC(=O)C(C)C`, the Potency result is “inactive”.

On to `CCOCCn1c(C2CCN(CCc3ccc(C(C)(C)C(=O)O)cc3)CC2)nc2ccccc21`, for which the Potency result is “inactive”.

Regarding `CCCCOC(=O)CCS`, the Potency result was “inactive”.

On to `CCCOC(=O)c1ccc(N)cc1`, for which the Potency entry was “inactive”.

`CC1(C)C(=O)N(Br)C(=O)N1Cl`: the Potency entry is “inactive”.

With `Cc1cc(O)c(C(C)C)cc1Cl`, the Potency entry was “inactive”.

`CCOC(=O)/C=C/C(=O)O`: the Potency result was “inactive”.

`O=C(O)c1cccc(O)c1`: the Potency result was “inactive”.

System in a further experiment: not listed separately
Briefly: qHTS assay to identify small molecule antagonists of the progesterone receptor (PR) signaling pathway - cell viability counter screen (AID 1346798). Further: nearly all actives have a fitted effect of over 50% in size. The following applies: PR-UAS-bla HEK293T viability, CellTiter-Glo luminescence, 16 h; series mostly up to 92.4 µM. The essentials:
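ATP content as viability readout: CellTiter-Glo luminescence, 30 min room temperature, in PR-UAS-bla HEK293T cells after 16 hr compound/R5020 treatment at 37C and 5% CO2.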
For `CN1C(=O)CC(C)(c2ccccc2)C1=O` (stereo unspecified), the Potency result was “inactive”.

For the compound `CC(=O)Nc1ccccc1C`, the Potency entry was “inactive”.

As to `CCCCC(CC)COC(=O)COc1ccc(Cl)cc1C` (stereo unspecified), the Potency result was “inactive”.

As for `COc1ccc(CCC(=O)c2c(O)cc(O[C@@H]3O[C@H](CO)[C@@H](O)[C@H](O)[C@H]3O[C@@H]3O[C@@H](C)[C@H](O)[C@@H](O)[C@H]3O)cc2O)cc1O`, the Potency result was “inactive”.

Take `Cc1cc(OI)c(C(C)C)cc1-c1cc(C(C)C)c(OI)cc1C`: the Potency entry was “inactive”.

For the compound `CCCOCCOCCO`, the Potency result was “inactive”.

Turning to `CC(=O)Nc1ccc(N)cc1`, the Potency entry is “inactive”.

With `CC1=C(C=O)C(C)(C)CCC1`, the Potency entry was “inactive”.

On to `C=CCCCCCCCCCCCCCCCC`, for which the activity change, negative = cytotoxicity was 4.23% [at 8.39 µM] (inactive).

Consider `CN1Cc2cc(C(=O)N3CCC(C4CCNCC4)CC3)ccc2N[C@@H](CC(=O)O)C1=O`, for which the Potency result was “inactive”.

Regarding `Cc1ccccc1N1C(=O)c2cc(S(N)(=O)=O)c(Cl)cc2NC1C` (stereo unspecified), the Potency entry was “inactive”.

For the compound `CC(CCO)CCc1ccccc1` (stereo unspecified), the Potency entry was “inactive”.

Take `O=C(O)c1snc(Cl)c1Cl`: the Potency result is “inactive”.

In the case of `Cc1nc2ccccc2s1`, the Potency entry is “inactive”.

In the case of `C=CC(=O)NCOCC(C)C`, the Potency entry is “inactive”.

With `CCn1cc(C(=O)O)c(=O)c2cc(F)c(N3CCNCC3)nc21`, the Potency entry was “inactive”.

As to `NC(=O)Nc1ccc(Cl)cc1`, the Potency entry is “inactive”.

On to `CN1CCN(c2c(F)cc3c(=O)c(C(=O)O)cn4c3c2OCN4C)CC1`, for which the activity change, negative = cytotoxicity was 10.3% [at 18.9 µM] (inactive).

`NCC1CCCC(CN)C1` (stereo unspecified): the Potency result was “inactive”.

With `CCC(=O)OC/C=C/c1ccccc1`, the Potency entry is “inactive”.

For the compound `CCCCCCCCCOC(C)=O`, the Potency result was “inactive”.

In the case of `O=C(CCCCCCCCC#CI)Oc1ccccc1`, the Potency entry is “inactive”.

In the case of `CO[C@H]1O[C@H](CO)[C@@H](O)[C@H](O)[C@H]1O`, the Potency result was “inactive”.

As for `O=S1OCCO1`, the Potency entry is “inactive”.

Take `CC(CCc1ccc2c(c1)OCO2)NN` (stereo unspecified): the Potency entry is “inactive”.

Take `CC(=O)OCC(=O)[C@@]12OC(C)(C)O[C@@H]1C[C@H]1[C@@H]3C[C@H](F)C4=CC(=O)C=C[C@]4(C)[C@@]3(F)[C@@H](O)C[C@@]12C`: the Potency entry is “inactive”.

As for `CCCCCCOC(=O)C(C)C`, the Potency entry was “inactive”.

As for `CCCC(=O)O[C@]1(C(=O)COC(=O)CC)CC[C@H]2[C@@H]3CCC4=CC(=O)CC[C@]4(C)[C@H]3[C@@H](O)C[C@@]21C`, the activity change, negative = cytotoxicity is -3.5% [at 18.9 µM] (inactive).

For `CCOCCn1c(C2CCN(CCc3ccc(C(C)(C)C(=O)O)cc3)CC2)nc2ccccc21`, the Potency entry was “inactive”.

Consider `CCCOC(=O)c1ccc(N)cc1`, for which the Potency entry was “inactive”.

Regarding `CC1(C)C(=O)N(Br)C(=O)N1Cl`, the Potency entry is “inactive”.

On to `Cc1cc(O)c(C(C)C)cc1Cl`, for which the Potency result was “inactive”.

Take `O=C(O)c1cccc(O)c1`: the Potency result is “inactive”.
